Our source for the composite z-score and z-score values is PubChem BioAssay.

Calls of active or inactive are those of the source.

Test [1] is described as follows: small molecules captured by biotinylated probe aFSTL3 – biochemical, small-molecule microarray, fluorescence 635/667, stem cell growth factor project, primary screen (AID 1064).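 Also: measures binding of the biotinylated anti-FSTL3 antibody to printed compounds.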 The conditions noted are these: higher = more signal.
Test [2] can be described thus: binders from COS7 lysate, DM2A8 probe, primary screen, torsin A project, cell lysate, small-molecule microarray, fluorescence 635/667 (AID 1065). The conditions noted are these: higher = more signal, COS7 lysate expressing mutant human TOR1A.
Test [3] can be described thus: small molecules captured by biotinylated probe aFGF2 – biochemical, small-molecule microarray, fluorescence 635/667, stem cell growth factor project, primary screen (AID 1067).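 Also: measures binding of biotinylated aFGF2 protein to printed compounds on slides; z-score merges feature fluorescence and signal-to-noise across triplicate slides.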 Particulars: higher = more signal.
Test [4] is described as follows: small molecules captured by biotinylated probe aFGF10 – biochemical, small-molecule microarray, fluorescence 635/667, stem cell growth factor project, primary screen (AID 1071).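 Also: score merges 667 nm spot intensity and signal to noise from triplicate slides.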 Particulars: higher = more signal.
Test [5] deals with Neurogenic locus notch homolog protein 2 (Homo sapiens) (UniProt Q04721). The test can be described thus: small molecules binding Notch2 protein – biochemical, small-molecule microarray, 635 nm fluorescence, stem cell growth factors, primary screen (AID 1073). The conditions noted are these: higher = more signal.
In test [6] the target is Pro-neuregulin-1, membrane-bound isoform (Homo sapiens) (UniProt Q02297). Kind of test: small molecules binding neuregulin-1 protein – biochemical, small-molecule microarray, fluorescence 635/667, psychiatric disease protein project, primary screen (AID 1075).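 Also: score combines 667 nm spot fluorescence with signal to noise.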 Particulars: NRG1 binding, 635 nm fluorescence, higher = more signal.
The subject of test [7] is Neuregulin-1 EGF-like domain. Kind of test: small molecules binding NRG1 EGF domain – biochemical, small-molecule microarray, 635 nm fluorescence, primary screen (AID 1081).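 Also: binding of the protein to compounds printed on small-molecule microarray slides.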 The conditions noted are these: higher = more signal.
A short description of test [8]: FRG1 expression reporter modulators in myotubes – cell-based, C2C12 myotubes, firefly/Renilla luciferase, luminescence, FRG1 inhibition for FSHD, primary screen (AID 1084). The conditions noted are these: FRG1 promoter luciferase, higher = more signal, called active from +8 up or from −8 down.
Test [9] can be described thus: small molecules captured by biotinylated probe aFST – biochemical, small-molecule microarray, fluorescence 635/667, stem cell growth factor project, primary screen (AID 1086).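 Also: score merges 667 nm fluorescence with signal-to-noise of each printed compound spot.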 The conditions noted are these: higher = more signal.
A short description of test [10]: binders of probe aHhip on microarray, primary screen, stem cell growth factor project, biochemical, small-molecule microarray, fluorescence 635/667 (AID 1087).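 Also: score merges spot fluorescence at 667nm with spot signal to noise ratio.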 The conditions noted are these: higher = more signal.
Test [11] has as its system PRMT1 (protein arginine N-methyltransferase 1). The test can be described thus: small molecules binding arginine methyltransferase PRMT1 – biochemical, small-molecule microarray, 635 nm fluorescence, primary screen (AID 1088).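 Also: binding of Prmt1 protein to compounds spotted on small-molecule microarray slides.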 The conditions noted are these: higher = more signal.
Test [12] can be described thus: growth effects on S. cerevisiae YJM789 – YJM789 clinical isolate, OD600, 24 h, basal, primary screen (AID 1089).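 Also: growth of clinical yeast isolate S. cerevisiae YJM 789 seeded 1000 cells per well; test concentration not given here.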 Particulars: higher = more signal, called active from +8 up or from −8 down.
Test [13] in a line: S. pombe growth modifiers, basal conditions – strain 972, OD600, 24 h, no modulator, primary screen (AID 1090).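 Also: basal condition with compound alone and no growth modifier present; test concentration not given here.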 The conditions noted are these: S. pombe 972 growth, higher = more signal, called active from +8 up or from −8 down.
Test [14] in a line: budding yeast growth modifiers under rapamycin – strain BY4716, OD600, 96 h, primary screen (AID 1091). Also: test concentration not given here. The conditions noted are these: S. cerevisiae BY4716 + rapamycin, higher = more signal, called active from +8 up or from −8 down.
Test [15] deals with Torsin-1A-interacting protein 2 (Homo sapiens) (UniProt Q8NFQ8). The test can be described thus: small molecules binding lysate-expressed LULL1 – cell lysate, human LULL1 lysate, 635/667 nm fluorescence, primary screen (AID 1092).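 Also: probe is lysate of COS7 cells overexpressing human LULL1; score merges per-feature 667 nm fluorescence with signal-to-noise.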 The conditions noted are these: small-molecule microarray, hLULL1 lysate binding, 635 nm fluorescence; higher = more signal.
Test [16] can be described thus: optical density change of DRC41 E. coli – strain DRC41, OD650, 24 h, E. coli filamentation project, primary screen (AID 1093).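 Also: MC1000 strain lacking acrAB efflux and sulA so SOS filamentation is blocked; test concentration not given here.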 Particulars: E. coli DRC41 growth, higher = more signal, called active from +8 up or from −8 down.
Test [17] is described as follows: probe aLefty2 binding to arrayed compounds – biochemical, biotinylated probe, 635/667 nm fluorescence, primary screen (AID 1094).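 Also: score merges spot fluorescence near 667 nm with spot signal-to-noise ratio.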 The conditions noted are these: small-molecule microarray, higher = more signal.
Test [18] deals with Noggin (protein binding on small-molecule microarray). The test can be described thus: small molecules binding Noggin protein – biochemical, 635/667 nm fluorescence, primary screen (AID 1095).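 Also: score merges 667 nm feature fluorescence with signal to noise over triplicate slides.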 Particulars: 635 nm fluorescence, higher = more signal.
The target in test [19] is Neurogenic locus notch homolog protein 3 (Homo sapiens) (UniProt Q9UM47). Kind of test: small molecules binding NOTCH3 protein – biochemical, 635/667 nm fluorescence, primary screen (AID 1096). Particulars: small-molecule microarray, 635 nm fluorescence, higher = more signal.
Test [20] is described as follows: probe aEGFR binding to arrayed compounds – biochemical, biotinylated probe, 635/667 nm fluorescence, primary screen (AID 1097).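 Also: probe is a biotinylated anti-EGFR antibody binding compounds printed on slides; score combines fluorescence near 667 nm and signal to noise of each spot.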 The conditions noted are these: small-molecule microarray, higher = more signal.

Chain of Neurogenic locus notch homolog protein 3 (Homo sapiens) (Q9UM47 whole entry, looked up): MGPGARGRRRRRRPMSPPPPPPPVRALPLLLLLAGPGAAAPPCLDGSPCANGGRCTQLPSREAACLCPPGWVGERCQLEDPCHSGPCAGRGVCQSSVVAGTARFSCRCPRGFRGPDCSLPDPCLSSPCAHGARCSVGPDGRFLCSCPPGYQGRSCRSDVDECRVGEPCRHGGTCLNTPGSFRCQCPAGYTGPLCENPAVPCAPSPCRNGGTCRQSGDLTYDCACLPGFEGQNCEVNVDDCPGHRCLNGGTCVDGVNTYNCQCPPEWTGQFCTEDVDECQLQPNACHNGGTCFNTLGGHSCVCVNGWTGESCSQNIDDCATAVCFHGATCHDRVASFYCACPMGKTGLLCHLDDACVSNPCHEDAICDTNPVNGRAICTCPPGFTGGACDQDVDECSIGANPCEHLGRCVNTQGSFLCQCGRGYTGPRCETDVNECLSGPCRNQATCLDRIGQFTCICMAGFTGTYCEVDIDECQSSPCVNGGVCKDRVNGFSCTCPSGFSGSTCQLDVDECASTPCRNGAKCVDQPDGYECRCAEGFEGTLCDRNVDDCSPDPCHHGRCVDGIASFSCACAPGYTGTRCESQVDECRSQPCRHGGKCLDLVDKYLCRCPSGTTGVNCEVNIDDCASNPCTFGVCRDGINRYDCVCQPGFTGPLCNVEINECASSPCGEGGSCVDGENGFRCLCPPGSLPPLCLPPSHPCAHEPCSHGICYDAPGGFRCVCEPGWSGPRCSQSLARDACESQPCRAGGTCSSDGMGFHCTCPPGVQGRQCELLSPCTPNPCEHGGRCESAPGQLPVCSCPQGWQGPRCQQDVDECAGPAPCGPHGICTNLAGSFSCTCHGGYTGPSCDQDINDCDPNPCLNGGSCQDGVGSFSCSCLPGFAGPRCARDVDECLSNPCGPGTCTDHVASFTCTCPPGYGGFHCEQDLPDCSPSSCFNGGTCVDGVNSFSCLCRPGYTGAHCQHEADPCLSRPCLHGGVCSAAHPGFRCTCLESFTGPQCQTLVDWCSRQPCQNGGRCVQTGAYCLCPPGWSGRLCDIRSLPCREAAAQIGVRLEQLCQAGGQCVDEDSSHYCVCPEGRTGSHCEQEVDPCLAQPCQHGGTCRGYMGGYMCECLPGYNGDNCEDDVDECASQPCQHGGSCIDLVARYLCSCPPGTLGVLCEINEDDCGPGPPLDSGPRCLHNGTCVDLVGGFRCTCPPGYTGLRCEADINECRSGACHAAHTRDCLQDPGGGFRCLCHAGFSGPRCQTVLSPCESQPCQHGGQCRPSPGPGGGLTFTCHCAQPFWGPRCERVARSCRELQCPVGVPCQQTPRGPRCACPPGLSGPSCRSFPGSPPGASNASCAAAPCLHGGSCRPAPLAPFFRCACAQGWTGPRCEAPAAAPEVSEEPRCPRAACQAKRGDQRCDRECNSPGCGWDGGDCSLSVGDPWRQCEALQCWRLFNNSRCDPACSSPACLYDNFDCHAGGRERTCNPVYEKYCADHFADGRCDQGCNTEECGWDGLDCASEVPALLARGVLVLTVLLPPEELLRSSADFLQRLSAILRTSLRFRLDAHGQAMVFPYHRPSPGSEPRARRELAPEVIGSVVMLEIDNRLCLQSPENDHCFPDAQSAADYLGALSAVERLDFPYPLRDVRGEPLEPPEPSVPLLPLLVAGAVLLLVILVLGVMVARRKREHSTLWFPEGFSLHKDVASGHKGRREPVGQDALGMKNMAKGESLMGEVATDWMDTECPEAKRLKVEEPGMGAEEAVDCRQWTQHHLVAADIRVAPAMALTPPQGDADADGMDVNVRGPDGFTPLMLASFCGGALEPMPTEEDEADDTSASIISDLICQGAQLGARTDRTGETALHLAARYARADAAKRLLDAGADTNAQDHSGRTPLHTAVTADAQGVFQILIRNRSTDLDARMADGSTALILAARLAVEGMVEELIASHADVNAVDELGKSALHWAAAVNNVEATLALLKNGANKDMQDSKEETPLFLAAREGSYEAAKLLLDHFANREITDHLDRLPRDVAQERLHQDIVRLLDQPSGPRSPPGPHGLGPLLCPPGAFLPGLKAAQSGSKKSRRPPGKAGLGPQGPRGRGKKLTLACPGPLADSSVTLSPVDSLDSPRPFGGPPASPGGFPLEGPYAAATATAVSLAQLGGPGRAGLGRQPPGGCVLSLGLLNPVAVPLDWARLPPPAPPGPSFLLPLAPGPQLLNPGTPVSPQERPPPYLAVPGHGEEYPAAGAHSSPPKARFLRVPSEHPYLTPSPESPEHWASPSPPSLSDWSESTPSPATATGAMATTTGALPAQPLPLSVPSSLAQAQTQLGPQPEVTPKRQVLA
Chain of Pro-neuregulin-1, membrane-bound isoform (Homo sapiens) (Q02297 whole entry, looked up, the tested form may be a part, canonical isoform): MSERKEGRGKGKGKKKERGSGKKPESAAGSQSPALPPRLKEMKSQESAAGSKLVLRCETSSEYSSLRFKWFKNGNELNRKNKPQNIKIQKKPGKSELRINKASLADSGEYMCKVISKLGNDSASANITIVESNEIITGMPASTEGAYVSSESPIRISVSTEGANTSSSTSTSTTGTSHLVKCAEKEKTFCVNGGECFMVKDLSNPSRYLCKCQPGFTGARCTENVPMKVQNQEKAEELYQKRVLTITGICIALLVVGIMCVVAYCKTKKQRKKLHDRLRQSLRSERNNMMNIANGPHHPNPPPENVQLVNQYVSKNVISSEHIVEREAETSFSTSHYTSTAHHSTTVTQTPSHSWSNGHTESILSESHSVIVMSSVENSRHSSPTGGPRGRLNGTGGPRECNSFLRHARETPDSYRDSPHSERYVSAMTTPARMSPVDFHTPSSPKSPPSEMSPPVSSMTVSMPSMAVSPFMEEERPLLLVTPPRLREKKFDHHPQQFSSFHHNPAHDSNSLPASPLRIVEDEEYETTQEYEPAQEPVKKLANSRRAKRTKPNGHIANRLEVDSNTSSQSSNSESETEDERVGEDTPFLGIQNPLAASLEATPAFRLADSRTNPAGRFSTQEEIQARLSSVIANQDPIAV
Chain of Torsin-1A-interacting protein 2 (Homo sapiens) (Q8NFQ8 whole entry, looked up): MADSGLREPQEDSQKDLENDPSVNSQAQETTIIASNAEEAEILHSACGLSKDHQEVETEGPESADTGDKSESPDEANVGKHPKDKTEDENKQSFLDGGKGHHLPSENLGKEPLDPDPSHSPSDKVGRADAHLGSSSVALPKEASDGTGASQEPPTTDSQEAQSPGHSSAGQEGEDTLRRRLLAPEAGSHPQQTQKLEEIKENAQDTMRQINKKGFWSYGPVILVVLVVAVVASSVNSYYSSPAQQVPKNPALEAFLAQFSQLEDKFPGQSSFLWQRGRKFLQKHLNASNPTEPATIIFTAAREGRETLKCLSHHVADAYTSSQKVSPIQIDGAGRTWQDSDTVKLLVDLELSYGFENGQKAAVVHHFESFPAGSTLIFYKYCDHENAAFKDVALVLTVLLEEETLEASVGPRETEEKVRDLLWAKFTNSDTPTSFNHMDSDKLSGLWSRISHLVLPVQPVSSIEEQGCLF

For the molecule `COCCCNC(=O)[C@@]1(C)c2ccccc2C(=O)N(C(C)C)[C@H]1c1ccc(CO)cc1`, the composite z-score in test [1] was -0.427; in test [2], 0.512; in test [3], -0.0996; in test [4] it was -0.0442; in [5], 0.552; in test [6] it was 0.302. For the same molecule, the composite z-score is 1.48 in test [7]; 0.114 in [9]; 0.0201 in test [10]; 1.53 in test [11]; 1.6 in test [15]; -0.136 in [17]. Further, the composite z-score in test [18] came to 0.571; in test [19] it was 0.473; in test [20], 0.0004. Also, the z-score in test [8] is 0.214 (inactive); in [12], 0.564 (inactive); in test [13], -0.162 (inactive); in test [14], 0.642 (inactive); in test [16] it was -0.636 (inactive).

In the case of `C[C@H]1NC(=O)[C@@]23C(=O)N[C@@H](Cc4ccccc4)C2[C@H](C)[C@@]2(C)O[C@H]2C3/C=C/C/C=C\CNC(=O)[C@@H]2CCCN2C1=O` (stereo not given in full), the composite z-score is -0.468 in [1]; -0.454 in test [2]; 0.0653 in test [3]; 0.479 in test [4]; 0.521 in [5]; 0.425 in [6]. Further, the composite z-score in test [7] was 0.909; in test [9], 0.145; in test [10] it was -0.132; in test [11] it was -0.0905; in [15], 0.697; in test [17] it was -0.166. Moreover, the composite z-score is 1.15 in [18], 1.01 in test [19] and -0.139 in test [20]. Moreover, the z-score was 0.182 (inactive) in test [8]; -0.185 (inactive) in [12]; -0.769 (inactive) in test [13]; -1.52 (inactive) in [14]; 0.1 (inactive) in test [16].

Regarding `COC(=O)[C@@]1(Cc2ccc(OC)cc2)[C@H]2c3cc(C(=O)N(C)C)n(C)c3C[C@H]2CN1C(=O)c1ccccc1`, the composite z-score in test [1] was 0.32; in test [2], 0.35; in [3], 0.24; in test [4], 0.759; in [5], 1.66; in [6] it was 1.85. Further, the composite z-score in [7] came out at 1.18; in [9], 1.48; in [10], 0.658; in [11], 1.4; in test [15], 3.73; in test [17], 0.654. Moreover, the composite z-score in [18] is 0.727; in test [19] it was 1.02; in test [20], 0.382. Also, the z-score in test [8] was 1.76 (inactive); in [12], 0.116 (inactive); in test [13] it was -0.756 (inactive); in test [14], 9.05 (active); in [16] it was -1.63 (inactive).

Turning to `C=C(C)[C@@H]1CC=C(C(O)C2C=CC3C(=O)N(C)C(=O)C3N2Nc2ccccc2)CC1` (stereo not given in full), the composite z-score in test [1] is 0.301; in test [2], 0.122; in test [3] it was -0.0216; in [4], 0.394; in test [5] it was 1.27; in [6], 0.624. For the same molecule, the composite z-score came to 0.928 in test [7]; 0.577 in test [9]; 0.176 in test [10]; 1.12 in test [11]; 1.16 in test [15]; 0.118 in test [17]. The composite z-score in test [18] was 0.728; in test [19] it was 1.08; in test [20] it was 0.0044. Also, the z-score in test [8] was 0.283 (inactive); in test [12] it was 0.821 (inactive); in test [13] it was -0.329 (inactive); in test [14], 1.92 (inactive); in test [16], -1.03 (inactive).

As to `COc1cc2c(cc1OC)CN(C(=O)[C@H]1[C@@H]3C(=O)O[C@@H](c4ccccc4)[C@@H](c4ccccc4)N3[C@@H](c3ccc(O)cc3)[C@]13C(=O)Nc1ccccc13)CC2`, the composite z-score in test [1] was 0.418; in test [2] it was 0.814; in test [3], -0.0282; in [4] it was 0.681; in [5], -0.0554; in test [6], 1.41. Also, the composite z-score in test [7] was 1.38; in test [9] it was -0.0422; in [10] it was 0.0129; in [11], 1.27; in test [15] it was 2.32; in [17], -0.139. For the same molecule, the composite z-score in test [18] was 0.0366; in test [19] it was 0.518; in [20], -0.191. The z-score in test [8] is -1.09 (inactive); in test [12] it was 1.16 (inactive); in [13], 0.536 (inactive); in [14], 1.74 (inactive); in test [16], -0.204 (inactive).
